# Laboratory results from PubChem BioAssay (EPA / NIEHS).
# Where “and” joins values, the source holds several entries; their conditions need not be identical. Identical values can stand only once. Where a structure was tested more than once in an assay, its records may differ in their call. Calls of active or inactive are those of the source. Rule for the calls: active = hit-call score of the fitted dose curve at least 0.9, where 1 is the maximum; inactive = score below 0.9.
# Read-out: Monocyte Chemoattractant Protein-1 (MCP1), CCL2 (gene 6347)
# Test: BSK_LPS_MCP1: BioMAP Diversity Plus: LPS Assay for Monocyte Chemoattractant Protein-1 (MCP1) Biomarker Activity (AID 2283081);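 for AC50: co-culture stimulated with LPS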
# Conditions: primary human HUVEC with PBMC; actives raise or lower the signal
# Experimental: BSK_LPS is a cell-based, multiplexed-readout assay that uses umbilical vein endothelium and peripheral blood mononuclear cells, a human vascular primary cell co-culture, with measurements taken at 24 hours after chemical dosing in a 96-well plate.BSK_LPS_MCP1 is an assay component measured in the BSK_LPS assay. It measures MCP-1 antibody related to regulation of gene expression using ELISA technology.Data from the assay component BSK_LPS_MCP1 was analyzed into 1 assay endpoint. This assay endpoint, BSK_LPS_MCP1, was analyzed with bidirectional fitting relative to DMSO as the negative control and baseline of activity. Using a type of binding reporter, gain or loss-of-signal activity can be used to understand changes in the signaling as they relate to the gene CCL2. Furthermore, this assay endpoint can be referred to as a primary readout, because this assay has produced multiple assay endpoints where this one serves a signaling function. To generalize the intended target to other relatable targets, this assay endpoint is annotated to the cytokine intended target family, where the subfamily is chemotactic factor.
# The levels of cell surface (or secreted, indicated by the prefix "s") biomarker endpoints were measured by ELISA. Overt cytotoxicity to cells in confluent adherent cultures (all systems other than the BT system) was assessed by measuring total protein levels using sulforhodamine B (SRB) staining in parallel cultures at the time of biomarker measurements, indicated as SRB endpoints. For proliferation assays for adherent cell types, individual cell types are cultured at sub-confluence and relative cell numbers quantified by SRB staining at time points optimized for each system (48 h: 3C and CASM3C systems; 72 h: BT and HDF3CGF systems; 96 h: SAg system). SRB was performed by staining cells with 0.1% SRB after fixation with 10% TCA and reading wells at 560 nm.Viability and proliferation of PBMC (T cells) was quantified by Alamar Blue reduction for the SAg and BT systems. For PBMC viability (referred to as PBMC Cytotoxicity within the assay endpoint names), cells were plated (75,000/well in a 96-well plate) and then chemical samples added for 1 h before addition of activators, SEB and TSST-1 (20 ng/mL final concentration each). Cells were incubated for 90 h. Then, Alamar Blue (20 uL/well) (Invitrogen, Cat DAL1100) was added for 6 h, and the plates were read with a fluorescence microplate reader at 546/580 nm (excitation/emission). For PBMC proliferation, cells were plated and activated as above but incubated for only 16 h prior to addition of Alamar Blue. Plates were read after 6 h.
SMILES,AC50,outcome
O=[N+]([O-])c1cc(S(=O)(=O)Nc2ccccc2)ccc1Nc1ccccc1,29.1 µM (active) and 28.5 µM (active),–
Cc1cc(-n2nc3ccc(Cl)cc3n2)c(O)c(C(C)(C)C)c1,–,inactive
Cc1c(C(N)=O)cc([N+](=O)[O-])cc1[N+](=O)[O-],–,inactive
OC(C(F)(F)F)(C(F)(F)F)C(O)(C(F)(F)F)C(F)(F)F,23.9 µM (active) and 23.3 µM (active),–
CCCCC(CC)COC(=O)C=Cc1ccc(OC)cc1 (stereo not drawn),32.3 µM (active),inactive
CCCCCCC(O)CCCCCCCCCCC(=O)OC (stereo not drawn),–,inactive
Cc1cccnc1,–,inactive
Oc1cccc2ccccc12,–,inactive
Sc1nc2ccccc2s1,0.504 µM (active),–
COc1ccc(C(=O)c2ccccc2O)c(O)c1,–,inactive
CCCCCCCCCCCCCCCCCC[N+](C)(C)C,3.66 µM (active),–
COc1cc(CNC(=O)CCCC/C=C/C(C)C)ccc1O,–,inactive
CCCCCCCCCC/C=C/C1CC(=O)OC1=O (stereo not drawn),–,inactive
CN(C)c1ccc(C(c2ccccc2)c2ccc(N(C)C)cc2)cc1,13.2 µM (active),–
CC(C)CC(=O)CC(C)CC(C)C (stereo not drawn),–,inactive
CCCCCCCCCCC1CO1 (stereo not drawn),31.7 µM (active),–
O=C(C(=O)c1ccccc1)c1ccccc1,–,inactive
CC[N+](CC)(CC(=O)Nc1c(C)cccc1C)Cc1ccccc1,–,inactive
COC(=O)/C=C\C(=O)OC,–,inactive
C1CN(CCOCCN2CCOCC2)CCO1,–,inactive
CC[N+](CC)(CC(=O)Nc1c(C)cccc1C)Cc1ccccc1 (tested in a mixture with another compound),–,inactive
CCC[Si](OC(C)=O)(OC(C)=O)OC(C)=O,–,inactive
COc1ccccc1Oc1c(NS(=O)(=O)c2ccc(C(C)(C)C)cc2)nc(-c2ncccn2)nc1OCCO,–,inactive
CN(C)Cc1cc(C(C)(C)C)c(O)c(C(C)(C)C)c1,–,inactive
CC(C)C1OCCN1CCOC(=O)NCCCCCCNC(=O)OCCN1CCOC1C(C)C (stereo not drawn),–,inactive
CCC(C)=NO,–,inactive
CN(C)CCC(c1ccc(Cl)cc1)c1ccccn1 (stereo not drawn),–,inactive
